assay: growth suppression of yeast trafficking mutant, preliminary HTS, modulators of trafficking downstream of Golgi apparatus project, 1536-format plate, OD 615 nm (AID 637); settings: yeast transport mutant growth, absorbance 615 nm, 18 h; stronger effect = higher value; in the data active = inhibition above about 30%; inactive = the rest

inhibition, inactive:
COc1ccccc1NC(=O)CSc1nnc(-c2ccncc2)o1 -4.33%, CCOc1ccc2oc(-c3ccccc3)c(C(=O)N3CCN(CCO)CC3)c2c1 0%, O=S(=O)(NCC1CCCO1)c1ccc(S(=O)(=O)N2CCc3ccccc3C2)cc1 (stereo not given) 2.42%, CCC(C(=O)Nc1ncccn1)(C(F)(F)F)C(F)(F)F 0.82%, O=C(Cc1ccc(Br)cc1)N1CCCCCC1 -0.49%, Cc1ccc2cc(C(c3nnnn3CC3CCCO3)N3CCc4ccccc4C3)c(=O)[nH]c2c1 (stereo not given) -6.83%, S=C(NCC1CCCO1)n1nnc2ccccc21 (stereo not given) -0.95%, CO/C([O-])=N/c1c[n+](-c2ccc(C)cc2)no1 7.38%, CNc1ccc(C(O)(C(F)(F)F)C(F)(F)F)cc1C(O)(C(F)(F)F)C(F)(F)F 5.25%, COc1ccccc1-n1c(SCC(=O)Nc2ccc3c(c2)OCO3)nc2c(c1=O)SCC2 23.5%, O=c1cc(C(F)F)oc2c1ccc1ccccc12 2.33%, CCOc1cc(C2/C(=C(/O)c3ccc(OC(C)C)cc3)C(=O)C(=O)N2CCCOC)ccc1O (stereo not given) 3.17%, Cc1ccc(S(=O)(=O)Cn2nnnc2CN(Cc2ccco2)Cc2cccs2)cc1 -7.87%, Cc1c(NC(=O)c2ccc(COc3ccc4ccccc4c3)o2)c(=O)n(-c2ccccc2)n1C -5.9%, COc1ccc(Cc2nc(-c3ccc(Br)cc3)no2)cc1 -12.3%, CC(CCc1ccccc1)NC(=O)c1ccc(Br)o1 (stereo not given) 0.63%, O=C1CC(c2ccsc2)c2cc3c(cc2N1)OCCO3 (stereo not given) -5.25%, CCCN1C(=O)c2cc(C(=O)O)ccc2C1O (stereo not given) 1.48%, Cc1ccccc1-c1nc2ccccc2c(=O)n1C1CCS(=O)(=O)C1 (stereo not given) 0.97%, COC1CCCCC1NS(=O)(=O)c1ccccc1 (stereo not given) 3.17%, CCOC(=O)N1CCN(Cc2nc3c(c(=O)[nH]c(=O)n3C)n2Cc2cc(C)ccc2C)CC1 0.32%, O=C(NCC1COc2ccccc2O1)c1ccc(NC(=O)c2ccco2)cc1 (stereo not given) -2.33%, COCCN(C(=O)CNC(=O)c1ccco1)C(C(=O)NC1CCCCC1)c1cccc(OC)c1 (stereo not given) -1.17%, Cc1sc2ncnc(SCC(=O)N3CCCC3)c2c1C 6.39%, CCC(C)(C)n1nnnc1C(c1ccc(OC)c(OC)c1)N1CCN(c2ccccc2)CC1 (stereo not given) -0.16%, OC(CN1CCCCC1)Cn1c(C(F)(F)F)nc2ccccc21 (stereo not given) 3.5%, O=C(CN(c1ccccc1)S(=O)(=O)c1ccccc1)N1CCN(Cc2ccc3c(c2)OCO3)CC1 0.32%, COc1ccc(CC(=O)OCn2nnc3ccccc3c2=O)cc1 -5.56%, N#CC(C(=O)Nc1ccc(Cl)c(Cl)c1)=C1Nc2ccccc2N1 -1.61%, COc1ccc(C)cc1NC(=O)CN1CCN(S(=O)(=O)c2ccc(Cl)cc2)CC1 -2.17%, CCCCCn1c2nc3ccccc3nc2c2c(=O)n(CC(C)C)cnc21 3.55%, CCn1ncc(C2=NOC(C(=O)Nc3ccc4c(c3)OCO4)C2)c1C (stereo not given) -4.92%, COc1ccc(CCNS(=O)(=O)c2ccc3c(c2)CCN3C(=O)CCC(=O)O)cc1OC -4.91%, O=C(CS(=O)(=O)c1cn(Cc2ccc(Cl)cc2)c2ccccc12)N1CCOCC1 -2.62%, CCCS(=O)(=O)C(=C1Nc2ccccc2N1)S(=O)(=O)CCC 4.13%, CCn1c(CCC(=O)Nc2nc3c(s2)CCCC3)nc2cc(S(=O)(=O)N(C)C)ccc21 -3.11%, Cc1nn(-c2ccccc2)c2c1C(O)n1c(nc3ccccc31)S2 (stereo not given) -0.79%, CCSc1nc2ccccc2n1CCC(=O)O 1.11%, COc1cccc(CN=CC2=C(O)CC(C)(C)CC2=O)c1OC -7.54%, CCOC(=O)NC(=O)CSc1nnnn1-c1ccc(Cl)cc1 0.48%
